From ChEMBL document CHEMBL4513141, “CO-ADD screening of NIH (USA) - Clinical Collection” (2021)
Potency and affinity values are given separately.

Experiments:
Klebsiella pneumoniae = settings: Concentration 20 uM; ASSAY_TEST Inhibition of Bacterial Growth; detection method Absorption (OD600); MEDIA CAMHB; plate type 384well; NBS; CORNING #3640; time 18 hr
Candida albicans = settings: 20 µM
Cryptococcus neoformans = settings: Concentration 20 uM; ASSAY_TEST Inhibition of Fungal Growth; detection method Resazurin; Absorption (OD600-OD570); plate type 384well; NBS; CORNING #3640

SMILES	Inhibition (Klebsiella pneumoniae)	Inhibition (Candida albicans)	Inhibition (Cryptococcus neoformans)
O=C1C(c2c(O)[nH]c3ccccc23)=Nc2ccccc21	6.26%	9.69%	-4.77%
NC(=O)c1cccnc1 [NIACINAMIDE]	11.31%	2.62%	-0.49%
CC(=O)OCC(=O)[C@@]1(O)CC[C@H]2[C@@H]3CCC4=CC(=O)C=C[C@]4(C)[C@H]3[C@@H](O)C[C@@]21C [PREDNISOLONE ACETATE]	12.95%	0.73%	-1.37%
NC(=O)N1c2ccccc2CC(=O)c2ccccc21 [OXCARBAZEPINE]	3.69%	2.7%	-4.73%
C#C[C@]1(O)CC[C@H]2[C@@H]3[C@H](C)CC4=C(CCC(=O)C4)[C@H]3CC[C@@]21C [TIBOLONE]	12.38%	6.29%	-2.16%
C#C[C@]1(O)CC[C@H]2[C@@H]3CCC4=Cc5oncc5C[C@]4(C)[C@H]3CC[C@@]21C [DANAZOL]	2.6%	6.36%	0.96%
CC(C)(C(=O)O)c1ccc(C(O)CCCN2CCC(C(O)(c3ccccc3)c3ccccc3)CC2)cc1.Cl (stereo not drawn) [FEXOFENADINE HYDROCHLORIDE]	13.11%	1.18%	-7.41%
CC1Cc2ccccc2N1NC(=O)c1ccc(Cl)c(S(N)(=O)=O)c1 (stereo not drawn) [INDAPAMIDE]	9.63%	-0.23%	-0.18%
CN1CCN(CCCN2c3ccccc3Sc3ccc(C(F)(F)F)cc32)CC1.Cl.Cl [TRIFLUOPERAZINE HYDROCHLORIDE]	10.06%	2.94%	-7.04%
CC(C)NCC(O)COc1ccc(COCCOC(C)C)cc1.CC(C)NCC(O)COc1ccc(COCCOC(C)C)cc1.O=C(O)/C=C/C(=O)O (stereo not drawn) [BISOPROLOL FUMARATE]	12.19%	0.23%	-4.67%
C[C@]12CCC(=O)C=C1CC[C@@H]1[C@@H]2[C@@H](O)C[C@@]2(C)[C@H]1CC[C@]2(O)C(=O)CO [HYDROCORTISONE]	5.06%	1.65%	-3.64%
CCCN[C@H]1CCc2nc(N)sc2C1 [PRAMIPEXOLE]	5.86%	5.21%	-0.71%
CC12CCC(=O)C=C1CCC1C2CCC2(C)C1CCC2(O)C(=O)CO (stereo not drawn)	8.14%	3.12%	-0.13%
CCCCN1CCCC1CNC(=O)c1cc(C#N)c2ccccc2c1OC (stereo not drawn) [NAFADOTRIDE]	16.43%	4.38%	-22.16%
C[C@@H]1C[C@H]2[C@@H]3C[C@H](F)C4=CC(=O)C(Cl)=C[C@]4(C)[C@@]3(F)[C@@H](O)C[C@]2(C)[C@@]1(O)C(=O)CO [HALOMETASONE]	3.82%	-0.05%	-4.6%
CCN(Cc1ccncc1)C(=O)C(CO)c1ccccc1 (stereo not drawn) [TROPICAMIDE]	7.31%	0.91%	-7.15%

SMILES	Inhibition (Klebsiella pneumoniae)	Inhibition (Candida albicans)	Inhibition (Cryptococcus neoformans)
O=c1c(O[C@@H]2O[C@H](CO)[C@H](O)[C@H](O)[C@H]2O)c(-c2ccc(O)c(O)c2)oc2cc(O)cc(O)c12 [HYPEROSIDE]	17.1%	1.21%	-13.27%
C[C@H]1C[C@@H]2[C@H]([C@@H](O)C[C@@]3(C)[C@H]2CC[C@]3(O)C(=O)CO)[C@@]2(C)C=CC(=O)C=C12 [METHYLPREDNISOLONE]	20.28%	2.95%	-7.56%
Cc1cccc(C)c1NC(=O)C1CCCCN1C.Cl (stereo not drawn) [MEPIVACAINE HYDROCHLORIDE]	9.49%	-0.43%	-0.84%
CC(C)NCC(O)COc1ccc(CC(N)=O)cc1 (stereo not drawn) [ATENOLOL]	8.57%	3.26%	1.62%
C[C@]12C=CC(=O)C=C1CC[C@@H]1[C@@H]2[C@@H](O)C[C@@]2(C)[C@H]1CC[C@]2(O)C(=O)COC(=O)CCC(=O)[O-].[Na+] [PREDNISOLONE SODIUM SUCCINATE]	6.54%	-0.07%	1.35%
CN(CCO)CC(O)Cn1cnc2c1c(=O)n(C)c(=O)n2C.O=C(O)c1cccnc1 (stereo not drawn) [XANTHINOL NIACINATE]	12.07%	0.26%	-2.36%
Cl.O=C(c1ccc(OCCN2CCCCC2)cc1)c1c(-c2ccc(O)cc2)sc2cc(O)ccc12 [RALOXIFENE HYDROCHLORIDE]	7.01%	0.43%	-13.3%
CC1(C)S[C@@H]2[C@H](/N=C/N3CCCCCC3)C(=O)N2[C@H]1C(=O)O [AMDINOCILLIN]	18.13%	4.08%	-5.88%
CNNCc1ccc(C(=O)NC(C)C)cc1.Cl [PROCARBAZINE HYDROCHLORIDE]	8%	2.55%	-6.46%
Nc1ccn([C@@H]2O[C@H](CO)[C@@H](O)[C@@H]2O)c(=O)n1 [CYTARABINE]	5.64%	2.79%	-8.77%
COc1ccccc1N1CCN(CC(O)COc2cccc3ccccc23)CC1 (stereo not drawn) [NAFTOPIDIL]	-0.32%	2.55%	1.21%
C[C@]12CCC(=O)C=C1CC[C@@H]1[C@@H]2[C@@H](O)C[C@@]2(C)[C@H]1CC[C@]2(O)C(=O)COC(=O)CCC(=O)O [HYDROCORTISONE HEMISUCCINATE ANHYDROUS]	-3.41%	4.59%	6.86%
CCN(CC)CCOC(=O)C1(C2CCCCC2)CCCCC1.Cl [DICYCLOMINE HYDROCHLORIDE]	5.74%	3.82%	-0.13%
Cc1cnc(C(=O)NCCc2ccc(S(=O)(=O)NC(=O)NC3CCCCC3)cc2)cn1 [GLIPIZIDE]	8.44%	3.06%	-1.88%
COC(=O)[C@H](c1ccccc1Cl)N1CCc2sccc2C1 [CLOPIDOGREL]	14.99%	2.18%	-8.15%
